Data from PubChem BioAssay (NCI).
Compounds without any hit were thinned out: in the full panel of roughly 83,000, 20% have a hit.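 The test compound was applied at a single concentration to cells in 96-well plates for 48 hours, and percent growth was recorded.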 Activity calls are given as the source filed them.

The molecules below were run on RPMI-8226 leukemia (assay: NCI-60 one-dose screen, 48 h (100 = growth as untreated, 0 = no growth, -100 = all killed)). Settings: 10 µM unless noted.
Description: Growth inhibition of the RPMI-8226 human tumor cell line is measured as a screen for anti-cancer activity. Cells are grown in 96 well plates and exposed to the test compound for 48 hours. Compounds are tested at a single concentration, which is 10^-5 M for most compounds. The reported endpoint is percent growth (GI% or GIPRCNT), where numbers from 0 - 100% represent growth inhibition, and numbers from -100% - 0 represent cell death. For example, a value of 40 represents 60% growth inhibition. A value of 0 means no net growth occurred over the course of the experiment. A value of -40 indicates 40% of cells at the beginning of the experiment died by the end of the experiment. A value of -100 means all cells are dead at the end of the experiment.
NCI-60 Human Tumor Cell Lines Screen was performed using the standard one-dose NCI protocol, which is described in more detail at https://dtp.cancer.gov/discovery_development/nci-60/default.htm.
Compounds with GIPRCNT values below 10 were considered active. Activity score was based on GIPRCNT using the following formula: […]
Score is 0 for GIPRCNT values of 100 or above, 50 for GIPRCNT values of 0, and 100 for GIPRCNT values of -100.
In the case of `NC(=N\N=C/Cc1ccccc1)/C(N)=N\N=C\Cc1ccccc1`, the growth is reported as 101% (inactive). With `N/C(=N\C(N)=N\c1nc2ccccc2s1)c1ccnc(Cl)c1` the growth was 15.2% (inactive). `O=C(Nc1ccccc1)P(=O)(O)c1ccccc1` was tested, and the growth was 111% (inactive). With `Cc1ccc(C(NC(=O)c2ccccc2)c2ccc3cccnc3c2O)cc1` (stereo not given) the growth was 14.9% (inactive). In the case of `Cc1cc2ccccn2c1C(=O)c1ccc(C(=O)c2ccccc2)cc1`, the growth is reported as 82.1% (inactive). With `CC(C)N(Cc1ccccc1)c1c(Cl)ssc1=O` the growth was 115% (inactive). In the case of `CC1=C([Se]CC(OC(=O)[C@@H](CSSC(C)(C)C)NC(=O)C(C)(C)C)C(=O)NCCCCCC(=O)OCc2ccccc2)C(=O)c2ccccc2C1=O` (stereo not given in full), the growth is reported as -11% (active). For `CCOc1cc(/C=C/C(=O)C(C(=O)/C=C/c2ccc(OC(=O)CNc3nnc(C)s3)c(OCC)c2)C(=O)CNc2nnc(C)s2)ccc1OC(=O)CNc1nnc(C)s1`, the growth was -68.3% (active). `CCCn1c(N)c(C(=O)CNc2ccc(I)cc2)c(=O)[nH]c1=O` was tested, and the growth was 29.1% (inactive). `CC(=O)N1N=C(c2ccc(Nc3ccnc4cc(Cl)ccc34)cc2)CC1c1ccc(Cl)cc1` (stereo not given) was tested, and the growth was 22.3% (inactive). With `O=C1/C(=C\c2coc3ccccc3c2=O)c2ccccc2N1c1c(Cl)cccc1Cl` the growth was 10.2% (inactive). With `NS(=O)(=O)c1ccc(-n2ncc3c(N/N=C/c4ccccc4)ncnc32)cc1` the growth was 83.4% (inactive). In the case of `CCCCCCCCCCCCC1CCCC(C)C1` (stereo not given), the growth is reported as 99% (inactive). `Fc1ccc(-c2nn3c(-c4cc(C(F)(F)F)cc(C(F)(F)F)c4)nnc3s2)cc1` was tested, and the growth was 95.6% (inactive). In the case of `COc1ccc(C(=O)COc2cccc(/C=C3\COc4ccc5ccccc5c4C3=O)c2)cc1`, the growth is reported as 2.86% (active). In the case of `COc1cnc2c(c1)C(=O)c1c-2n(CCCN2CCCC2)c(=O)c2cc(F)ccc12`, the growth is reported as -22.8% (active). For `C[N+]1(C)C2CC[C@@H]1CC(OC(=O)C(O)c1ccccc1)C2` (stereo not given in full), the growth was 93.9% (inactive). `C[C@]12CCC(=O)C=C1CCC1C2[C@@H](O)C[C@@]2(C)C1CC[C@]2(O)C(=O)COC(=O)CCC(=O)O` (stereo not given in full) was tested, and the growth was 63.6% (inactive). `C=CCNC(=O)/C(=C/c1cccc([N+](=O)[O-])c1)NC(=O)c1ccccc1` was tested, and the growth was 108% (inactive). With `NC(=NCCCCCCN=C(N)/N=C(\N)Nc1ccc(Cl)cc1)/N=C(\N)Nc1ccc(Cl)cc1` the growth was 28.4% (inactive). In the case of `O=C(c1ccccc1)c1ccc(Oc2ccc([N+](=O)[O-])cc2[N+](=O)[O-])cc1`, the growth is reported as 35.2% (inactive). `CCOC(=O)/C=C1/SC(=Nc2ccc(C#N)cc2)N(Cc2ccco2)C1=O` was tested, and the growth was -33.8% (active). With `CC(C)=CCCC(C)c1ccc(C)c2c1OCN(CC1CCNCC1)C2` (stereo not given) the growth was 23.7% (inactive). `COc1ccc(C(=O)/C=C/c2cccc(Nc3ccnc4cc(Cl)ccc34)c2)cc1` was tested, and the growth was 35.3% (inactive). In the case of `Oc1ccccc1/C=N/N1CCCCCC1`, the growth is reported as 99.6% (inactive). In the case of `O=C1NCCc2c1noc2-c1ccccc1`, the growth is reported as 113% (inactive). In the case of `CNc1nc(NC2CCCC2)nc(Sc2ccc(OC)cc2)n1`, the growth is reported as -11.2% [100 µM] (active). With `CSc1nc(-c2ccc(O)cc2O)c2c(=O)[nH]c(Nc3ccc(S(=O)(=O)Nc4nc(C)cc(C)n4)cc3)nc2n1` the growth was 99.2% (inactive). In the case of `ICCC(c1ccccc1)(c1ccccc1)c1ccccc1`, the growth is reported as 20% (inactive). `Cc1cc(C)nc(NS(=O)(=O)c2ccc(Nc3nc4nc(SCc5ccccc5)nc(-c5ccc(O)cc5)c4c(=O)[nH]3)cc2)n1` was tested, and the growth was 66.7% (inactive). For `CC1CC=CCC1C1OCC(C)(C)CO1` (stereo not given), the growth was 97.2% (inactive). For `CCOC(=O)C(Br)=P(c1ccccc1)(c1ccccc1)c1ccccc1`, the growth was 83.1% (inactive). With `Cc1onc(-c2ccccc2Cl)c1C(=O)N[C@@H]1C(=O)N2[C@@H]1SC(C)(C)[C@@H]2C(=O)O` the growth was 95.4% (inactive). In the case of `CN1CCC[C@@H]1CCO[C@](C)(c1ccccc1)c1ccc(Cl)cc1`, the growth is reported as 70.4% (inactive). `Cc1ccc(-c2cc(-c3ccccc3)n(-c3ccccc3)n2)cc1` was tested, and the growth was 83.8% (inactive). With `Cc1cc(C(=O)Nc2ccc3cc(CN4CCOCC4)ccc3n2)c(C)n1-c1ccccc1` the growth was -21% (active). `COc1cc(C2=NN(C=O)C(c3cccc(Nc4ccnc5cc(Cl)ccc45)c3)C2)cc(OC)c1OC` (stereo not given) was tested, and the growth was 53.7% (inactive). In the case of `COc1cccc(CCN2C(=O)CCC3=C2CCC3=O)c1`, the growth is reported as 98.1% (inactive). For `CC(=O)N1N=C(c2ccc(Nc3nc(NCCO)nc(NCCO)n3)cc2)CC1c1ccc(Cl)cc1` (stereo not given), the growth was 112% (inactive). With `O=C(/C=C/c1cccc(O)c1)c1cccc(-n2cc(-c3ccccc3)[nH]c2=O)c1` the growth was -45.4% (active).
